BoNT A protease – inhibitors of Botulinum neurotoxin A light chain protease. multiplex microsphere protease substrate cleavage, flow cytometry. inhibition, % at 10 µM. AID 588499. hit rate 0.17% among 360,000; note: plate controls were buffer without enzyme for full effect and enzyme alone for no effect
Bead autofluor – flagged as autofluorescent in microsphere protease counterscreen; compound autofluorescence counterscreen, microsphere flow cytometry; stronger effect = higher value; fluorescence intensity (concentration not given with the values); hit rate 3.1% among 360,000; AID 624483; in the data active = fluorescence intensity above about 16000; inconclusive = no clear call, values can overlap the other calls
Anthrax LF inh2 – anthrax lethal factor protease inhibition | P15917 | multiplex microsphere protease cleavage assay, LF | inhibition, % at 10 µM | hit rate 0.12% among 360,000; note: plate controls were buffer without enzyme for full effect and enzyme alone for no effect
BoNT-F LC inh – blocks Botulinum neurotoxin F light chain protease. inhibition, % at 10 µM. hit rate 0.22% among 360,000. Multiplex microsphere protease cleavage assay, flow cytometry; in the data active = inhibition above about 35%, passing the limit was not always enough; inconclusive = no clear call, values can overlap the other calls; note: plate controls were buffer without enzyme for full effect and enzyme alone for no effect
PfHsp40 rescue – compounds rescuing yeast from Plasmodium falciparum HSP40 toxicity. hit rate 0.68% among 340,000. growth rescue, % at 12.5 µM. S. cerevisiae expressing PfHsp40, growth rescue, ATP luminescence; in the data active = growth rescue above about 28%, passing the limit was not always enough; inconclusive = no clear call, values can overlap the other calls;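 note: yeast W303a lacking pdr1 and pdr3 grown in galactose medium; growth measured after three days at 30 °C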
MazEF act – MazEF (E. coli) toxin RNase activation; activation, % at 20 µM; FAM/BHQ RNA-DNA oligo cleavage fluorescence, 5 h; AID 504720; P0AE70; hit rate 0.32% among 350,000; in the data active = activation above about 50%
BoNT-A LC CP1 – inhibitors of Botulinum neurotoxin A light chain protease; shares compounds with BoNT-F LC inh; multiplex microsphere protease assay, flow cytometry; inhibition, % at 10 µM; hit rate 3% among 720; AID 602139; in the data active = inhibition above about 32%
BoNTF LC inh 1 – inhibitors of Botulinum neurotoxin F light chain protease; shares compounds with BoNT-F LC inh; multiplex microsphere protease cleavage assay, flow cytometry; 720 tested, under 10 active; inhibition, % at 10 µM; AID 602140; call rule not given here
Anthrax LF CP1 – Bacillus anthracis lethal factor protease inhibition. shares compounds with BoNT-F LC inh. multiplex microsphere protease cleavage assay, LF. inhibition, % at 10 µM. 720 tested, under 10 active. AID 602142; call rule not given here
* hit, by the source's call; u = inconclusive; x = not tested or not shown. Most compounds without a hit are left out; they make up all but 4.3% or so of the library. Cut-off read from the data, not from the text of the source, unless noted: active = inhibition above about 30%; inconclusive = no clear call, values can overlap the other calls; inactive = below that.

SMILES	BoNT A protease	Bead autofluor	Anthrax LF inh2	BoNT-F LC inh	PfHsp40 rescue	MazEF act	BoNT-A LC CP1	BoNTF LC inh 1	Anthrax LF CP1
COc1ccc(CC(=O)NCc2ccc3c(c2)cc(C)n3C)cc1	91*	1840	-15	-53	1	-29	1	-5	-3
COc1ccc(NC(=O)CCNC(=O)c2ccco2)c(OC)c1	0	5817	-1	0	-1	0	x	x	x
COc1ccc(-n2nc(C(=O)NCC(=O)Nc3cccc(Cl)c3)c3ccccc3c2=O)cc1OC	6	3717	4	51*	1	17	1	-1	-1
CC1(C)CC(=O)C=C(NNC(=O)c2cccnc2)C1	-5	3594	u	-21	x	-16	x	x	x
Fc1ccc(Oc2cnc3ccccc3n2)cc1	0	2246	2	0	0	2	x	x	x
COc1ccc(S(=O)(=O)NC(C)C(=O)NCc2cccnc2)cc1OC (stereo unspecified)	-1	3728	-8	44*	0	-22	1	-3	0
COc1ccc(CNC(=O)C2CCN(C(=O)c3ccc(-c4ccccc4)cc3)CC2)cc1	-1	3412	32*	-21	0	-1	0	-5	0
COc1ccc(/C=C/C(=O)NCCc2nc3ccccc3[nH]2)cc1	-4	4212	-15	-3	1	2	x	x	x
CSc1ncc(Cl)c(C(=O)Nc2ccccc2C)n1	1	3352	30*	-12	-1	7	0	-5	-2
O=C(CN(c1ccccc1)S(=O)(=O)c1ccccc1[N+](=O)[O-])N1CCCC1	2	3778	12	-1	1	13	x	x	x
Cc1cc2cc(CNC(=O)CC(C)C)ccc2n1C	31*	17533*	34*	13	3	0	0	-7	-2
C=CCn1c(N2CCCC2)nc2c1c(=O)n(C)c(=O)n2C	0	3562	44*	16	0	1	1	-2	4
CCCC(C)(C)C(=O)N1CCC1(C)C(=O)NS(=O)(=O)c1ccc(Cl)cc1 (stereo unspecified)	0	2777	-1	2	x	x	x	x	x
Cn1c(=O)c2cc(S(=O)(=O)NCCC(=O)Nc3ccc(Cl)cc3)ccc2n(C)c1=O	1	10505	-2	6	2	6	x	x	x
O=[N+]([O-])c1ccc(N2N=C(c3ccco3)CC2c2ccccc2)cc1 (stereo unspecified)	32*	4856	23	-30	-1	-22	9	-4	1
CCOC(=O)C1CCN(C(=O)c2cccc(S(=O)(=O)N3CCCc4ccccc43)c2)CC1	-3	6710	2	0	-1	-18	x	x	x
Cc1ccc(C(=O)c2cc3ccccc3o2)cc1[N+](=O)[O-]	1	2619	-1	0	0	-8	x	x	x
O=C(Nc1ccc2nc(-c3cccs3)c(-c3cccs3)nc2c1)N1CCOCC1	68*	18209*	41*	29	0	-4	39*	2	16
COc1cc(NS(=O)(=O)c2c(C)oc3c(F)c(F)c(F)c(F)c23)cc(OC)c1OC	0	5277	-4	2	1	8	x	x	x
COc1ccccc1N1N=C(c2ccc([N+](=O)[O-])cc2)CC1c1ccccc1 (stereo unspecified)	38*	16503*	-5	27	-2	-5	48*	28	1
O=C(O)CC1(CC(=O)Nc2ccc(C(F)(F)F)cc2)CCCC1	2	4111	4	40*	0	5	1	-2	2
NS(=O)(=O)c1cccc(NC(=O)CC(NC(=O)c2ccccc2Cl)c2ccccc2)c1 (stereo unspecified)	-2	3427	9	35*	0	0	1	-4	-1
Cc1ccc(C2CC(c3ccc(NS(C)(=O)=O)cc3)=NN2C(=O)c2ccco2)cc1 (stereo unspecified)	3	2791	2	36*	2	0	1	-4	0
COCCOC(=O)/C(C#N)=C/c1cn(Cc2ccccc2)nc1-c1cccnc1	0	3744	-1	4	1	-2	x	x	x
